From PubChem BioAssay
The source made the active and inactive calls.

What was measured:
[1] = E. coli DRC41 culture turbidity changes, primary screen, E. coli filamentation inducer project, strain DRC41, OD650, 48 h (AID 1152);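 further: E. coli MC1000 strain DRC41 lacking acrAB efflux pump and sulA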; settings: E. coli DRC41 (acrAB sulA), higher = more signal, called active from +8 up or from −8 down
[2] = small-molecule binders of probe aLefty1, primary screen, biochemical, small-molecule microarray, 635/667 nm fluorescence (AID 1153); settings: higher = more signal;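 further: score merges spot fluorescence with signal-to-noise ratio from the scanned slide images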
[3] = PSAC antagonists in infected red cells, primary screen, cell-based, P. falciparum Indochina, OD700, 1 h (AID 1154); settings: P. falciparum Indochina infected RBC osmotic lysis, higher = more signal, called active from +8 up or from −8 down
[4] = PSAC antagonists in infected red cells, primary screen, cell-based, P. falciparum Indochina, OD700, 2 h (AID 1155);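 further: lysis reports solute entry through the parasite surface anion channel PSAC; channel blockers reduce lysis of infected cells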; settings: P. falciparum Indochina infected erythrocytes, osmotic lysis OD700; higher = more signal, called active from +8 up or from −8 down
[5] = osmotic lysis modulators in infected erythrocytes, primary screen, PSAC antagonist project, cell-based, P. falciparum Indochina, OD700, 3 h (AID 1156); settings: higher = more signal, called active from +8 up or from −8 down
[6] = PSAC antagonists in infected red cells, primary screen, cell-based, P. falciparum Indochina, OD700, 18 h (AID 1157); settings: P. falciparum Indochina infected erythrocytes, osmotic lysis OD700, 18 h; higher = more signal, called active from +8 up or from −8 down
[7] = modulators of S6 phosphorylation in cells, primary screen, cell-based, A549, cytoblot, luminescence, serum-stimulated (AID 1158); settings: A549 phospho-S6 cytoblot, 5 h, higher = more signal;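 further: serum-stimulated A549 lung adenocarcinoma cells; signal is phosphorylated S6 detected by cytoblot immunostaining with HRP secondary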
[8] = molecular target: NADPH oxidase 2 (Homo sapiens) (UniProt P04839); assay: NOX2-dependent H2O2 signal modulators, primary screen, NOX inhibitor project, cell-based, HEK293-NOX2, PMA-stimulated, Amplex Red fluorescence (AID 1159); settings: 45 min, higher = more signal, called active from +8 up or from −8 down; further: test concentration not given here
[9] = molecular target: NADPH oxidase 4 (Homo sapiens) (UniProt Q9NPH5); assay: NOX4-dependent H2O2 signal modulators, primary screen, NOX inhibitor project, cell-based, HEK293-NOX4, tetracycline-induced, Amplex Red fluorescence (AID 1160); settings: 45 min, higher = more signal, called active from +8 up or from −8 down
[10] = molecular target: NADPH oxidase 5 (Homo sapiens) (UniProt Q96PH1); assay: NOX5-dependent H2O2 signal modulators, primary screen, NOX inhibitor project, cell-based, HEK293-NOX5, Amplex Red fluorescence (AID 1161); settings: HEK293-NOX5, ionomycin, 45 min, higher = more signal
[11] = A549 cell viability effects, profiling panel, calcein-AM fluorescence, 48 h, basal (AID 1162); settings: higher = more signal; further: test concentration not given here
[12] = adipocyte viability effects, profiling panel, cell-based, 3T3-L1 adipocytes, calcein-AM fluorescence, 48 h, basal (AID 1163); settings: 3T3-L1 adipocytes viability, higher = more signal; further: test concentration not given here
[13] = HepG2 cell viability effects, profiling panel, calcein-AM fluorescence, 48 h, basal (AID 1164); settings: higher = more signal; further: test concentration not given here
[14] = MM1S cell viability effects, profiling panel, calcein-AM fluorescence, 48 h, basal (AID 1165); settings: higher = more signal;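 further: viability of MM1S multiple myeloma cells under basal unstimulated conditions; test concentration not given here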
[15] = basal RPMI8226 viability, no added stimulus, profiling panel, cell-based, calcein-AM fluorescence, 48 h, PK04 Diversity Set (AID 1166); settings: RPMI8226 myeloma viability, higher = more signal;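 further: cells grown under basal conditions without added stimulus; test concentration not given here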
[16] = basal HepG2 mitochondrial membrane potential changes, profiling panel, cell-based, JC-1 fluorescence, 24 h, 100 nL compound (AID 1167); settings: higher = more signal; further: test concentration not given here
[17] = basal 3T3-L1 adipocyte mitochondrial potential changes, profiling panel, cell-based, JC-1 fluorescence, 3T3-L1 adipocytes, 24 h, 100 nL compound (AID 1168); settings: JC-1 mitochondrial fluorescence, higher = more signal, called active from +8 up or from −8 down; further: test concentration not given here
[18] = basal RPMI8226 mitochondrial membrane potential changes, profiling panel, cell-based, JC-1 fluorescence, 24 h, 100 nL compound (AID 1169); settings: RPMI8226 myeloma, JC-1 mitochondrial potential fluorescence, higher = more signal; further: test concentration not given here
[19] = basal MM1S mitochondrial membrane potential changes, profiling panel, cell-based, JC-1 fluorescence, 24 h, 100 nL compound (AID 1170); settings: higher = more signal; further: test concentration not given here
[20] = A549 lung cancer cell viability effects, profiling panel, resazurin fluorescence, 24 h, PK04 Diversity Set (AID 1171); settings: higher = more signal, called active from +8 up or from −8 down; further: test concentration not given here

Chain of NADPH oxidase 4 (Homo sapiens) (Q9NPH5 whole entry, looked up): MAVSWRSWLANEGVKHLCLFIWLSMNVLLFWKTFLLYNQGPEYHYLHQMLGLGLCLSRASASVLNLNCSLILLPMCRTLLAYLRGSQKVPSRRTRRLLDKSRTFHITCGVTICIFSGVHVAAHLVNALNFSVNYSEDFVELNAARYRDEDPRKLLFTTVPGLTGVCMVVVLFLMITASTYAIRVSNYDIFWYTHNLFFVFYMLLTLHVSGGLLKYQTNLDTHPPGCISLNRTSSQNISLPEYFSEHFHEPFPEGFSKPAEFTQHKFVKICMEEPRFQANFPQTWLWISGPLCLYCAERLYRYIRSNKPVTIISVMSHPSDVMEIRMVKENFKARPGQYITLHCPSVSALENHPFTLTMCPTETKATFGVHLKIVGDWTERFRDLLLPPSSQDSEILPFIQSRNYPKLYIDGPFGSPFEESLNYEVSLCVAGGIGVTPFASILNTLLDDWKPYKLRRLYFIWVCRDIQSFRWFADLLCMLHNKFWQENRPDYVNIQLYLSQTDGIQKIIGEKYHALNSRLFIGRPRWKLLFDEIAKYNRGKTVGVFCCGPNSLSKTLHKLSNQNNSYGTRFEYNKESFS
Chain of NADPH oxidase 2 (Homo sapiens) (P04839 whole entry, looked up): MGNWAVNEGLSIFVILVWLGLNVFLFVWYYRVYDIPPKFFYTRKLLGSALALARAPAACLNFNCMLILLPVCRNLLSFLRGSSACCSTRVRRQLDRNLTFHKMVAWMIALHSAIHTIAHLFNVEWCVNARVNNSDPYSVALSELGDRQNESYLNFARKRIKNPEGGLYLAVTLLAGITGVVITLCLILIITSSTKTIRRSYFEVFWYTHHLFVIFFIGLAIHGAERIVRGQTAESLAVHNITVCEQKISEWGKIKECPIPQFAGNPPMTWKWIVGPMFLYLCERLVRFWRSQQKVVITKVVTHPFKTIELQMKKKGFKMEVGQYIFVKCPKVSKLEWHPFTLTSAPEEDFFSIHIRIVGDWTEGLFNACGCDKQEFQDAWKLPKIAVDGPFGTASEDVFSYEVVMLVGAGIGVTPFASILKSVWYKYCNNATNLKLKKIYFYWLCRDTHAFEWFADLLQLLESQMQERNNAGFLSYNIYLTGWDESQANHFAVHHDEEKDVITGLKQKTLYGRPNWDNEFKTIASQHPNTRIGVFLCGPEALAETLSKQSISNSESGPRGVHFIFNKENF
Chain of NADPH oxidase 5 (Homo sapiens) (Q96PH1 whole entry, looked up): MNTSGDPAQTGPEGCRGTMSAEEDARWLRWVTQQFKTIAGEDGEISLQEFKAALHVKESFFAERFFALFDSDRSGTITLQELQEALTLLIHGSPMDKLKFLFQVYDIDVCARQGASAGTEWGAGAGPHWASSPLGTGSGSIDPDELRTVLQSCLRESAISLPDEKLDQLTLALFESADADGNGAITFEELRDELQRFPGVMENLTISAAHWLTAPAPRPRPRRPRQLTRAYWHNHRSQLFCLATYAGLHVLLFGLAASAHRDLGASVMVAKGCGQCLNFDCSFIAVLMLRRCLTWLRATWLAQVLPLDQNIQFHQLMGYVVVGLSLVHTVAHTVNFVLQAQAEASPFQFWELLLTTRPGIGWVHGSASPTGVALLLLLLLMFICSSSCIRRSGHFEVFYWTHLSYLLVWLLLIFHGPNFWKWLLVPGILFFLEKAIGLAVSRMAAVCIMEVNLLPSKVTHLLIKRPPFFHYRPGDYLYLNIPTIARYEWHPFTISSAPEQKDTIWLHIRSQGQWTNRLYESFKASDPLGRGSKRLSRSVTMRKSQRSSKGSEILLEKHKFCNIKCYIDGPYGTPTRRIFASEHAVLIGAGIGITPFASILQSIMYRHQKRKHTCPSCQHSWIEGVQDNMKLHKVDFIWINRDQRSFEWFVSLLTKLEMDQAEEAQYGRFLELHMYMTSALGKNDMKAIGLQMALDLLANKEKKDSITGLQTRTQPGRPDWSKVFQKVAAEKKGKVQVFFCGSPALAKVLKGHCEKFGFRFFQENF

O=C(CCCCCCC(=O)Nc1ccccc1)N/N=C/c1ccccc1
z-score [1]: -0.362 (inactive) | composite z-score [2]: -0.24 | z-score [3]: 24 (active) | z-score [4]: 10.9 (active) | z-score [5]: 0.0998 (inactive) | z-score [6]: 0.992 (inactive) | z-score [7]: -0.0886 | z-score [8]: -0.3 (inactive) | z-score [9]: -0.0411 (inactive) | z-score [10]: -0.185 | z-score [11]: 1.08 | z-score [12]: 0.194 | z-score [13]: -0.371 | z-score [14]: -0.669 | z-score [15]: -0.419 | z-score [16]: -0.807 | z-score [17]: -0.498 (inactive) | z-score [18]: -0.045 | z-score [19]: -0.593 | z-score [20]: 0.589 (inactive)

C[C@H]1C2=C3C(CC[C@H]4C(OCc5ccc(F)cc5C(F)(F)F)OC[C@](C)([C@@H]34)N(C(=O)OC(C)(C)C)C2)C2COC(=O)OCC21 (stereo not given in full)
z-score [1]: -2.42 (inactive) | composite z-score [2]: 0.739 | z-score [3]: 2.68 (inactive) | z-score [4]: 0.368 (inactive) | z-score [5]: 1.19 (inactive) | z-score [6]: 1.11 (inactive) | z-score [7]: -0.139 | z-score [8]: -0.0545 (inactive) | z-score [9]: -2.17 (inactive) | z-score [10]: -1.09 | z-score [11]: -1.17 | z-score [12]: 0.338 | z-score [13]: -0.659 | z-score [14]: -2.6 | z-score [15]: -3.96 | z-score [16]: -0.255 | z-score [17]: -1.06 (inactive) | z-score [18]: -0.325 | z-score [19]: -0.183 | z-score [20]: 0.117 (inactive)

C=C(/C=C/CNS(=O)(=O)c1ccc(C)cc1)[C@H](O)[C@H]1CCCN1S(=O)(=O)c1ccccc1[N+](=O)[O-]
z-score [1]: 0.611 (inactive) | composite z-score [2]: -0.185 | z-score [3]: 11.5 (active) | z-score [4]: 1.43 (inactive) | z-score [5]: 0.643 (inactive) | z-score [6]: 0.647 (inactive) | z-score [7]: 0.229 | z-score [8]: -0.358 (inactive) | z-score [9]: -1.6 (inactive) | z-score [10]: -1.6 | z-score [11]: 0.623 | z-score [12]: 0.581 | z-score [13]: -0.291 | z-score [14]: -1.28 | z-score [15]: -0.264 | z-score [16]: -1.79 | z-score [17]: -0.221 (inactive) | z-score [18]: -0.525 | z-score [19]: -0.0633 | z-score [20]: 0.594 (inactive)

C=CC[C@@]1(C(=O)N2CCCCC2)N=C(c2ccc(OCCCO)cc2)O[C@@H]1c1ccccc1
z-score [1]: 0.659 (inactive) | composite z-score [2]: 0.683 | z-score [3]: 26.1 (active) | z-score [4]: 11.4 (active) | z-score [5]: 2.02 (inactive) | z-score [6]: 1.97 (inactive) | z-score [7]: -0.499 | z-score [8]: -0.432 (inactive) | z-score [9]: 0.174 (inactive) | z-score [10]: -1.66 | z-score [11]: -0.721 | z-score [12]: 0.533 | z-score [13]: 0.292 | z-score [14]: -1.3 | z-score [15]: -1.13 | z-score [16]: -0.381 | z-score [17]: -0.282 (inactive) | z-score [18]: -1.09 | z-score [19]: 0.0448 | z-score [20]: 2.5 (inactive)

CO[C@H]1O[C@H](CO)[C@@H](OC(=O)c2ccc(Br)cc2)[C@@H]2OC(=O)[C@@H](Cc3ccc4ccccc4c3)C/C=C/C[C@H](Cc3ccc4ccccc4c3)C(=O)O[C@@H]12
z-score [1]: 0.689 (inactive) | composite z-score [2]: -0.113 | z-score [3]: 2.52 (inactive) | z-score [4]: -0.503 (inactive) | z-score [5]: -1.15 (inactive) | z-score [6]: -2.1 (inactive) | z-score [7]: 1.74 | z-score [8]: 1.76 (inactive) | z-score [9]: 0.00292 (inactive) | z-score [10]: -1.77 | z-score [11]: 1.12 | z-score [12]: 1.26 | z-score [13]: 0.564 | z-score [14]: -0.0385 | z-score [15]: -0.21 | z-score [16]: -0.122 | z-score [17]: 0.497 (inactive) | z-score [18]: -0.299 | z-score [19]: -0.179 | z-score [20]: -1.41 (inactive)
